From PubChem BioAssay (EPA / NIEHS)
Some compounds were tested as several samples or in several runs, with calls that do not always agree. Active and inactive are the calls of the source. The calls were made as follows: active = hit-call score of the fitted dose curve at least 0.9, where 1 is the maximum; inactive = score below 0.9.

What was measured:
[1] = ATG_GLI_CIS: Attagene CIS-FACTORIAL HepG2 Assay for human Zinc Finger Protein GLI1 (AID 2282945); settings: HepG2, Attagene cis-factorial reporter mRNA, GLI element; actives raise or lower the signal
Method in brief: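 HepG2 cells transiently transfected with cis-promoter multiplexed reporter units report endogenous transcription factor activity. After 24 h chemical exposure, reporter mRNA was quantified by RT-PCR, 6-FAM labelling, HpaI digestion and capillary electrophoresis, with bidirectional fitting against DMSO.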

[2] = molecular target: Bile acid receptor (Homo sapiens) (UniProt Q96RI1); experiment: ATG_IR1_CIS: Attagene CIS-FACTORIAL HepG2 Assay for human Nuclear Receptor Subfamily 1 Group H Member 4 (NR1H4), IR1 submotif (AID 2282946); settings: IR1 reporter transcription, actives raise or lower the signal
Bile acid receptor (Homo sapiens), sequence (Q96RI1 whole entry, looked up): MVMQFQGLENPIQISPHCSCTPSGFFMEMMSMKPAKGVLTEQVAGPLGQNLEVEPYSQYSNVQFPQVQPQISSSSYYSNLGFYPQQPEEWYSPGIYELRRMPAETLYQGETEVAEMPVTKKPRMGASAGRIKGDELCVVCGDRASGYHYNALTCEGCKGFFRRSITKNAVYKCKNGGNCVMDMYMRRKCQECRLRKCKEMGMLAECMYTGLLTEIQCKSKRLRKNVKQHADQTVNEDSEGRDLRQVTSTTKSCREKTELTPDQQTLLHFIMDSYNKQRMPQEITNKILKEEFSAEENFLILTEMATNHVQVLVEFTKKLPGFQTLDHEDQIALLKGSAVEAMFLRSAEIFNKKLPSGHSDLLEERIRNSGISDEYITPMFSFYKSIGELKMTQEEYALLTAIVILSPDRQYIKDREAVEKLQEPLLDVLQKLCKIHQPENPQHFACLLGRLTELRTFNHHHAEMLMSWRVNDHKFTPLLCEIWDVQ
Method in brief: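 Transient MRTU transfection, HepG2; 24 h dosing; RNA → RT-PCR → 6-FAM primer extension → HpaI digest → capillary electrophoresis fluorescence. Gain/loss of signal fitted relative to DMSO.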

[3] = ATG_GRE_CIS: Attagene CIS-FACTORIAL HepG2 Assay for human Glucocorticoid Response Elements (GRE) (AID 2282947); settings: HepG2 GRE cis-reporter, Attagene multiplex mRNA; actives raise or lower the signal
Method in brief: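 HepG2 cells transiently transfected with multiple cis-promoter reporter units measure endogenous TF activity; 24 h compound exposure. Reporter mRNA quantified by RT-PCR, FAM labelling, HpaI digestion and capillary electrophoresis; bidirectional fit vs DMSO baseline.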

[4] = ATG_ISRE_CIS: Attagene CIS-FACTORIAL HepG2 Assay for human Interferon Regulatory Factor 1 (IRF1) binding to an Interferon-Stimulated Response Element (ISRE) (AID 2282948); settings: HepG2 ISRE cis-reporter (Attagene), mRNA transcription readout; actives raise or lower the signal
Method in brief: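 Cell-based cis-reporter assay; HepG2; 24 h exposure; reporter mRNA by RT-PCR plus capillary electrophoresis fluorescence; activity in either direction scored relative to DMSO.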

[5] = ATG_M_32_CIS: Attagene CIS-FACTORIAL HepG2 Assay for M32 Transcription Factor (Internal Marker) (AID 2282949); settings: HepG2 Attagene cis-factorial M32 reporter, mRNA; actives raise or lower the signal;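 also: background control marker of the multiplexed CIS panel rather than a real target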
Method in brief: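 Following 24 h chemical exposure of HepG2 cells transiently expressing cis-promoter reporter constructs, reporter transcript levels were determined by RT-PCR with fluorescent labelling and capillary electrophoresis, then fitted bidirectionally against DMSO.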

[6] = ATG_M_06_CIS: Attagene CIS-FACTORIAL HepG2 Assay for M06 Transcription Factor (Internal Marker) (AID 2282950); settings: HepG2 Attagene CIS-FACTORIAL M06 internal marker reporter; actives raise or lower the signal
Method in brief: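 Steps: transfect HepG2 with multiplexed cis-element reporter constructs; dose chemical 24 h; extract RNA with DNase treatment; reverse-transcribe, PCR-amplify, 6-FAM label, HpaI digest; separate fragments by capillary electrophoresis. Activity fitted both directions versus DMSO.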

[7] = molecular target: Hypoxia-inducible factor 1-alpha (Homo sapiens) (UniProt Q16665); experiment: ATG_HIF1a_CIS: Attagene CIS-FACTORIAL HepG2 Assay for human Hypoxia Inducible Factor 1 (HIF1A) (AID 2282951); settings: HepG2 Attagene cis-factorial HIF1a reporter transcription; actives raise or lower the signal
Hypoxia-inducible factor 1-alpha (Homo sapiens), sequence (Q16665 whole entry, looked up): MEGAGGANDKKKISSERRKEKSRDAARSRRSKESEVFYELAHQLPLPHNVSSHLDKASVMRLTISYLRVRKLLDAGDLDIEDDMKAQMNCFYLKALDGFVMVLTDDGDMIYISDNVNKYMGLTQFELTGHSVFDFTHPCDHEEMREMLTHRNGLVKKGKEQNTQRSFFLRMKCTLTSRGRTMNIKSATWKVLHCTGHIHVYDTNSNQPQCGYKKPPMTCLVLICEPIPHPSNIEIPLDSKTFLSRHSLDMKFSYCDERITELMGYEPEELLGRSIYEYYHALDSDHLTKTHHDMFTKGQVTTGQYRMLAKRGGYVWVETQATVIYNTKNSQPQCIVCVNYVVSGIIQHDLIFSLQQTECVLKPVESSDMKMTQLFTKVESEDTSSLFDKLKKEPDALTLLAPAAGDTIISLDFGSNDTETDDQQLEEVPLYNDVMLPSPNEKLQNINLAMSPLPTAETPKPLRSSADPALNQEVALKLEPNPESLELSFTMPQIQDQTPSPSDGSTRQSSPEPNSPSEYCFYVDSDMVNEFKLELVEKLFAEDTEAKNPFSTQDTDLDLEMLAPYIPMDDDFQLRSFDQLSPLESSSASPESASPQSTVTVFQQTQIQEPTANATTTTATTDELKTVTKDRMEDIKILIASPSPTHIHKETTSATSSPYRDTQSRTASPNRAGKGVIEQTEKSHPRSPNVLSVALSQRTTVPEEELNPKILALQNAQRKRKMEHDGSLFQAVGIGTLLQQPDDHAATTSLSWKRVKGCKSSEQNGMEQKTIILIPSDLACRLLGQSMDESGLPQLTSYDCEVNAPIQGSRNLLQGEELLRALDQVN
Method in brief: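 Cis-element reporter constructs were transiently transfected into HepG2 cells, which were treated for 24 h; reporter RNA was reverse-transcribed, amplified, labelled and resolved by capillary electrophoresis.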

[8] = molecular target: Hepatocyte nuclear factor 6 (Homo sapiens) (UniProt Q9UBC0); experiment: ATG_HNF6_CIS: Attagene CIS-FACTORIAL HepG2 Assay for human Hepatocyte Nuclear Factor 6 (HNF6) (AID 2282952); settings: HepG2 Attagene cis-factorial HNF6 reporter transcription; actives raise or lower the signal
Hepatocyte nuclear factor 6 (Homo sapiens), sequence (Q9UBC0 whole entry, looked up): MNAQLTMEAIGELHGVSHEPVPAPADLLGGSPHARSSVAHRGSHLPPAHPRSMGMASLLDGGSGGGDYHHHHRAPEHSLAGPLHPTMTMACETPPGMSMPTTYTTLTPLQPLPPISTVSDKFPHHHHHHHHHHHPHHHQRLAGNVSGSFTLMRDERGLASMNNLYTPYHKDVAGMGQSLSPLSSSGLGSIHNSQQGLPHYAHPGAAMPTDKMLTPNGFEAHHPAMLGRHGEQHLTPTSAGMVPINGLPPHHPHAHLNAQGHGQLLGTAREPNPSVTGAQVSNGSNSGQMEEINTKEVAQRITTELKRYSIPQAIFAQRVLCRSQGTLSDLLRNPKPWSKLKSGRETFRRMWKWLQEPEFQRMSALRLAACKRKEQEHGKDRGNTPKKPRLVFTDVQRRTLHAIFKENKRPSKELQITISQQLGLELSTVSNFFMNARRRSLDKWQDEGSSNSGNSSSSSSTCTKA
Method in brief: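 HepG2 cells transiently transfected with cis-element-driven multiple reporter transcription units, dosed 24 h; reporter mRNA quantified by RT-PCR, FAM primer extension, HpaI digestion and capillary electrophoresis; bidirectional fit versus DMSO baseline.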

[9] = molecular target: Heat shock factor protein 1 (Homo sapiens) (UniProt Q00613); experiment: ATG_HSE_CIS: Attagene CIS-FACTORIAL HepG2 Assay for human Heat Shock Transcription Factor 1 (HSE) (AID 2282953); settings: HepG2 HSE cis-reporter, Attagene RNA transcription; actives raise or lower the signal
Heat shock factor protein 1 (Homo sapiens), sequence (Q00613 whole entry, looked up, the tested form may be a part): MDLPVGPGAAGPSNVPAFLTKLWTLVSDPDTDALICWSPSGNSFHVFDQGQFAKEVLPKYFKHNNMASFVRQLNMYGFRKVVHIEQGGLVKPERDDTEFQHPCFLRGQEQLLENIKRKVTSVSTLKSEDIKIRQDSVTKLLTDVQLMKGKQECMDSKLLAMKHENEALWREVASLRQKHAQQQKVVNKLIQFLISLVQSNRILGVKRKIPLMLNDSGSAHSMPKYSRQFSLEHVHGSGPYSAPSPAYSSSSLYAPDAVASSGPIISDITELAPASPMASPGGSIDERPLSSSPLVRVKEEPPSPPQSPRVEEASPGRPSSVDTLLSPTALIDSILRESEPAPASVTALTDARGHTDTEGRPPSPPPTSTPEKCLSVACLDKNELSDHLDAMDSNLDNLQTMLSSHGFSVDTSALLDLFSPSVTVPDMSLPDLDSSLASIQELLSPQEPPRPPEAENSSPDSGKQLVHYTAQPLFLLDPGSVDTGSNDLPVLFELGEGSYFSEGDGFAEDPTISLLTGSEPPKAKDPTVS
Method in brief: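 Cells were transfected with cis-element-driven reporter constructs, dosed for 24 h, then total RNA was reverse-transcribed and reporter cDNA amplified, FAM-labelled and digested with HpaI. Fragments were resolved by capillary electrophoresis; gain or loss was fitted against DMSO.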

[10] = ATG_MRE_CIS: Attagene CIS-FACTORIAL HepG2 Assay for human Metal Responsive Element (MRE) (AID 2282954); settings: HepG2 MRE cis-reporter transcription, Attagene multiplex; actives raise or lower the signal
Method in brief: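 HepG2 cells transiently transfected with multiple cis-element reporter units measure endogenous MTF1-driven transcription. After 24 h compound exposure, reporter mRNA is quantified by RT-PCR with 6-FAM labelling, HpaI digestion and capillary electrophoresis; bidirectional fits versus DMSO.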

[11] = molecular target: Paired box protein Pax-6 (Homo sapiens) (UniProt P26367); experiment: ATG_Pax6_CIS: Attagene CIS-FACTORIAL HepG2 Assay for human Paired Box 6 (PAX6) (AID 2282956); settings: HepG2 CIS-FACTORIAL PAX6 reporter transcription, RNA readout; actives raise or lower the signal
Paired box protein Pax-6 (Homo sapiens), sequence (P26367 whole entry, looked up): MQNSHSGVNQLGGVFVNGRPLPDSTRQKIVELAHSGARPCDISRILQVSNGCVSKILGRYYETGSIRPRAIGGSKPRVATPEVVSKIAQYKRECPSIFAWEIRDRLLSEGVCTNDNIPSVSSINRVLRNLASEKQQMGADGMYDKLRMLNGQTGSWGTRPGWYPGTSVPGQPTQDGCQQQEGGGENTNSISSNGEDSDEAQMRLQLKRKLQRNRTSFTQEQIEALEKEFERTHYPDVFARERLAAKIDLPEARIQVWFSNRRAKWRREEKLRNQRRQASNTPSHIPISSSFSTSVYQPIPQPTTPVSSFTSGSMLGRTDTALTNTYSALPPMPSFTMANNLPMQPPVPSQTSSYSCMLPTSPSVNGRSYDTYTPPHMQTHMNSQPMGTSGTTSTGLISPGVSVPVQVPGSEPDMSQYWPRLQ
Method in brief: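 Multiplexed cis-reporter HepG2 system; 24 h treatment; reporter mRNA read by RT-PCR/CE fluorescence; bidirectional fit vs DMSO.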

[12] = ATG_PXRE_CIS: Attagene CIS-FACTORIAL HepG2 Assay for human Pregnane X Receptor Element (PXRE) (AID 2282957); settings: HepG2 Attagene CIS-FACTORIAL PXRE reporter, mRNA; actives raise or lower the signal
Method in brief: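 HepG2 cells transiently transfected with cis-regulated multiple reporter transcription units; endogenous factor activity measured as reporter mRNA 24 h after dosing. RT-PCR, fluorescent primer extension, HpaI digestion, capillary electrophoresis; bidirectional fit versus DMSO baseline.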

[13] = ATG_PPRE_CIS: Attagene CIS-FACTORIAL HepG2 Assay for human Peroxisome Proliferator-activated Response Element (PPRE) (AID 2282958); settings: HepG2 PPRE cis-element reporter, Attagene transcription factor profiling; actives raise or lower the signal
Method in brief: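 DMSO served as negative control and baseline for bidirectional curve fitting. Signal came from PPRE-regulated reporter mRNA in HepG2 cells, measured 24 h post-dosing by RT-PCR, 6-FAM primer extension and capillary electrophoresis.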

[14] = ATG_RORE_CIS: Attagene CIS-FACTORIAL HepG2 Assay for human RAR-related Orphan Receptor Element (RORE) (AID 2282959); settings: HepG2 Attagene cis-factorial RORE reporter, mRNA; actives raise or lower the signal
Method in brief: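 Transfect HepG2 with MRTUs; treat 24 h; extract RNA; RT with oligo(dT); PCR with reporter-specific primers; 6-FAM primer extension; HpaI digest 2 h at 37 C; capillary electrophoresis. Fit vs DMSO, bidirectional.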

[15] = ATG_Sox_CIS: Attagene CIS-FACTORIAL HepG2 Assay for human SRY-box transcription factor (SOX) (AID 2282960); settings: HepG2 Attagene cis-factorial SOX reporter, mRNA; actives raise or lower the signal
Method in brief: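 Fluorescence-labelled cDNA fragments from reporter transcripts, sized by CE, give the signal. Cells: HepG2, transiently transfected with cis-regulated reporter units. Exposure 24 h; DMSO negative control; bidirectional curve fitting.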

[16] = molecular target: Transcription factor Sp1 (Homo sapiens) (UniProt P08047); experiment: ATG_Sp1_CIS: Attagene CIS-FACTORIAL HepG2 Assay for human Specificity Protein 1 (Sp1) (AID 2282961); settings: HepG2 Sp1 cis-reporter transcription, actives raise or lower the signal
Transcription factor Sp1 (Homo sapiens), sequence (P08047 whole entry, looked up): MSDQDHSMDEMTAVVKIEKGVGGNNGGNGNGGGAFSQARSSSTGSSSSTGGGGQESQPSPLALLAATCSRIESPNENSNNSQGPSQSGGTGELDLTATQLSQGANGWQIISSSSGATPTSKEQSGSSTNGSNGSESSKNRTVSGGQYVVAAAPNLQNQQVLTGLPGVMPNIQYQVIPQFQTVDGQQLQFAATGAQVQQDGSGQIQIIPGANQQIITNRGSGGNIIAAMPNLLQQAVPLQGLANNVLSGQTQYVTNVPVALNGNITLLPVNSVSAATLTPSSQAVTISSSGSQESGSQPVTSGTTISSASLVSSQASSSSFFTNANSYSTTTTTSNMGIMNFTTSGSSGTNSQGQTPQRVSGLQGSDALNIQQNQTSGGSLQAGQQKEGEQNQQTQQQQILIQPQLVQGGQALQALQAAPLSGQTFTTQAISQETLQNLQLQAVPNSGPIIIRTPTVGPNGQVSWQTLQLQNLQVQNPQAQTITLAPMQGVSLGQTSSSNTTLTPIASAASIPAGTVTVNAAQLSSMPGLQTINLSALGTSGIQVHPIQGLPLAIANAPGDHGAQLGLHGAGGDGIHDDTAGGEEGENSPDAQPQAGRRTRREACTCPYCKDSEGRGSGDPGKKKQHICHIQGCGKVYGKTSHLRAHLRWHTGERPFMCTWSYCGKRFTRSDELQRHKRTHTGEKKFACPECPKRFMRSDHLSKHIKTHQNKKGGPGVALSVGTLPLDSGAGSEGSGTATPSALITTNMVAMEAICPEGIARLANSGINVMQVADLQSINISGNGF
Method in brief: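 Chemicals are dosed onto HepG2 cells transfected with multiple cis-promoter reporter constructs, and after 24 h reporter RNA is reverse-transcribed, PCR-amplified and resolved by capillary electrophoresis for fluorescence quantitation; activity is scored up or down against DMSO.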

[17] = ATG_SREBP_CIS: Attagene CIS-FACTORIAL HepG2 Assay for human Sterol Regulatory Element Binding (SREBP) (AID 2282962); settings: HepG2 Attagene cis-factorial SREBP reporter, mRNA; actives raise or lower the signal
Method in brief: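 mRNA induction of transfected cis-promoter reporters in HepG2 cells, 24 h post-dose. Detection: RT-PCR with 6-FAM-labelled products, HpaI digest, capillary electrophoresis. DMSO served as negative control and baseline.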

[18] = molecular target: Signal transducer and activator of transcription 3 (Homo sapiens) (UniProt P40763); experiment: ATG_STAT3_CIS: Attagene CIS-FACTORIAL HepG2 Assay for human Signal Transducer and Activator of Transcription 3 (STAT3) (AID 2282963); settings: HepG2, Attagene cis-factorial STAT3 reporter transcription; actives raise or lower the signal
Signal transducer and activator of transcription 3 (Homo sapiens), sequence (P40763 whole entry, looked up): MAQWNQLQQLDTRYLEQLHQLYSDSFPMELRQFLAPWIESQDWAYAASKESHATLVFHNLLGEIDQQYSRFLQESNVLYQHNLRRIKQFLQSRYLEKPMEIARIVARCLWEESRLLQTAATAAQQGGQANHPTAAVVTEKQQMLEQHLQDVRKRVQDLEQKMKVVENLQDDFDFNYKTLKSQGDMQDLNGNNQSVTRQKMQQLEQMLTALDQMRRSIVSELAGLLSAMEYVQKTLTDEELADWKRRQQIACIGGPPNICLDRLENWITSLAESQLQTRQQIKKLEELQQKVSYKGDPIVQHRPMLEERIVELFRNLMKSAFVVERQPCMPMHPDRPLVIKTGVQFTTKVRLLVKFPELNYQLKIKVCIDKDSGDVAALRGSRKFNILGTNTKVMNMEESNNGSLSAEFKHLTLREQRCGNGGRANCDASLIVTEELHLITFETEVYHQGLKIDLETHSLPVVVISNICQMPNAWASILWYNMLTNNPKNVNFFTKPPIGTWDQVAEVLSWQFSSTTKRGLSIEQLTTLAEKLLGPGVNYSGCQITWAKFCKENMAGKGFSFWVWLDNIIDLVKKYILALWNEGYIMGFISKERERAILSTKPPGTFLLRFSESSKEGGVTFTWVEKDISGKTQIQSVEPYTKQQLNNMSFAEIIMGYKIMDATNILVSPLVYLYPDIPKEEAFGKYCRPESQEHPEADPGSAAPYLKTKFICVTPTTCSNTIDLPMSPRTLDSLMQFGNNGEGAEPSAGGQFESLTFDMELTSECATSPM
Method in brief: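 HepG2 cells transiently transfected with cis-element-driven multiple reporter transcription units; after 24 h chemical exposure, reporter mRNA measured by RT-PCR, 6-FAM primer-extension labelling, HpaI digestion and capillary electrophoresis. Bidirectional fitting versus DMSO baseline.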

[19] = ATG_TA_CIS: Attagene CIS-FACTORIAL HepG2 Assay for human TA Basal Promoter (AID 2282964); settings: HepG2 Attagene CIS-factorial TA basal promoter reporter; actives raise or lower the signal
Method in brief: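 Steps: transfect HepG2 with MRTUs; dose 24 h; isolate RNA, DNase-treat, reverse-transcribe; PCR and FAM-label reporter cDNA; digest with HpaI 2h at 37 C; run capillary electrophoresis. Activity fitted both directions against DMSO.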

[20] = ATG_PBREM_CIS: Attagene CIS-FACTORIAL HepG2 Assay for human Phenobarbital-responsive Enhancer Module (PBREM) (AID 2282955); settings: HepG2 PBREM cis-reporter, Attagene multiplexed transcription; actives raise or lower the signal
Method in brief: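 Multiplexed cis-reporter readout in human hepatoma HepG2 cells; PBREM-regulated transcript quantified after 24 h exposure by fluorescent RT-PCR fragment analysis. Signal changes up or down fitted relative to DMSO.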

Measured: AC50

CCC(=O)OCCc1ccccc1
not listed: [20]
inactive: all other assays above

CCc1c(Br)c(Br)c(Br)c(Br)c1Br
active: [12] 8.3 µM
not listed: [20]
inactive: all other assays above

OC[C@@H](O)[C@@H](O)[C@H](O)[C@@H](O)CO
active: [12] 26.3 µM
inactive: [1] | [4] | [5] | [6] | [7] | [8] | [9] | [10] | [11] | [12] | [14] | [15] | [16] | [17] | [18]

OCC(F)(F)C(F)(F)C(F)(F)C(F)(F)C(F)(F)C(F)(F)F
active: [12] 242 µM | [17] 234 µM
not listed: [20]
inactive: all other assays above

O=S(=O)(OCC(F)F)C(F)(F)F
inactive: all assays above

O=C(Cl)C(F)(F)C(F)(F)C(F)(F)C(F)(F)C(F)(F)C(F)(F)C(F)(F)C(F)(F)F
active: [4] 33.4 µM | [9] 49.6 µM | [10] 48 µM | [11] 54.1 µM | [12] 8.97 µM | [13] 33.4 µM | [14] 44.5 µM
not listed: [19] | [20]
inactive: all other assays above

Cc1ccc(S(=O)(=O)NCl)cc1
inactive: [1] | [3] | [4] | [5] | [6] | [7] | [8] | [9] | [10] | [11] | [12] | [15] | [16] | [17] | [18]
active: [12] 131 µM
